hcDAF12 agonist – H. contortus DAF-12 nuclear receptor activators, primary screen, cell-based, luminescence, HEK293, lit1-tk-luc reporter; hit rate 1.4% among 370,000; activation, % at 6.8 µM; HEK293 hcDAF-12 lit1-tk-luc reporter; 0% DMSO, 100% Δ7-dafachronic acid;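 active = activation above the mean of all tested compounds plus 3 SD, cut at about 5.5% in these data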
ssDAF-12 act – S. stercoralis DAF-12 nuclear receptor activators, primary screen, cell-based, luminescence, HEK293, GRIP1 co-expression, lit1-tk-luc. Nuclear hormone receptor DAF-12 (Strongyloides stercoralis). HEK293 ssDAF-12/GRIP1 lit1-tk-luc reporter; % of 3 µM dafachronic acid response. activation, % at 6.8 µM. hit rate 1% among 370,000. AID 652126, 2013;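 active = activation above the mean over all tested compounds plus 3 SD, cut at about 0.9% in these data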
hgDAF-12 ag – H. glycines DAF-12 receptor agonists, primary screen, cell-based, luminescence, HEK293, GAL4 fusion, UAS-luciferase. Nuclear hormone receptor DAF-12 (Heterodera glycines), GAL4 fusion. HEK293 GAL4-hgDAF12 UAS-luciferase reporter, agonist luminescence; normalized to butyrate control. activation, % at 6.8 µM. hit rate 1.8% among 370,000;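 active = activation above a cutoff set at the mean of all screened compounds plus 3 SD, cut at about 10% in these data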
NF-kB expr up – activators of NF-kB expression in neurons, primary screen, cell-based, HTS; AID 1239, 2008; hit rate 1.6% among 190,000; human neuronal cells, NF-kB reporter expression; active compounds read high; fold change at 12.5 µM; in the data active = fold change above about 3.3
APP 5'UTR act – activators of APP 5'UTR luciferase reporter, primary screen, SH-SY5Y cells; hit rate 1% among 190,000; SH-SY5Y APP 5'UTR luciferase reporter, luminescence; zero percent = DMSO vehicle wells; AID 1276, 2008; activation, % at 2 µM;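 active = activation above a set limit, based on mean plus 3 SD of controls, cut at about 140% in these data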
hgDAF12 ag – H. glycines DAF-12 receptor agonists, confirmation, cell-based, luminescence, HEK293, GAL4-LBD fusion; activation, % at 6.8 µM; hit rate 80% among 3,300; HEK293 GAL4-hgDAF12 luciferase reporter, agonist mode; percent of butyrate response; shares compounds with hgDAF-12 ag;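 active = mean activation over triplicate wells above the hit cutoff derived from the earlier primary screen, cut at about 11% in these data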
LXR ag 2 – LXR agonists, Gal4 luciferase reporter, confirmation, counter-screen for hgDAF-12 agonist project, cell-based, luminescence, HEK293, H. glycines campaign | shares compounds with hgDAF-12 ag | 3,300 tested, under 10 active | AID 743051, 2013 | 24 h | activation, % at 6.8 µM;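 active = mean activation of the triplicate above a set limit carried over from the primary screen, none filed active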
Target sequence (P55055 whole entry, looked up, the tested form may be a part): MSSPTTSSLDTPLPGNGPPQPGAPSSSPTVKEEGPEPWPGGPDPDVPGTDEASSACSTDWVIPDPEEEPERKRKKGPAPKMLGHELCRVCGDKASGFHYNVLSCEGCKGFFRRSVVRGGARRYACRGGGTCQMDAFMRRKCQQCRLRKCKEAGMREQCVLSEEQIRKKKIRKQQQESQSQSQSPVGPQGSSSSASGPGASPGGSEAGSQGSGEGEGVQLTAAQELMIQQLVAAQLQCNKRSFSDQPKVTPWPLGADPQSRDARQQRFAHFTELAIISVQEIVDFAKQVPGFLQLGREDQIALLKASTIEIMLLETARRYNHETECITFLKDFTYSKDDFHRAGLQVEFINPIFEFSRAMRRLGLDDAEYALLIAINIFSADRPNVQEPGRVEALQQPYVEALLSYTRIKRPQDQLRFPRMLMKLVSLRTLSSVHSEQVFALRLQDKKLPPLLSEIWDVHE
A number is an active result. This is a sample that favours compounds with a hit; in the whole collection about 3.4% have one here.

Screening COc1ccc(CCc2ccc3ccccc3n2)cc1 returned hcDAF12 agonist inactive, ssDAF-12 act inactive, hgDAF-12 ag 14, hgDAF12 ag 12 and LXR ag 2 inactive.
COc1cccc(/C=C/c2ccccn2)c1O was read as hcDAF12 agonist inactive, ssDAF-12 act inactive, hgDAF-12 ag 16, hgDAF12 ag 14 and LXR ag 2 inactive.
Screening CCOc1ccc(N2CC(C(=O)NCCc3ccccc3)CC2=O)cc1 (configuration not stated) returned hcDAF12 agonist inactive, ssDAF-12 act inactive and hgDAF-12 ag inactive.
CCOc1ccc(N(CC(=O)Nc2c(C)n(C)n(-c3ccccc3)c2=O)S(=O)(=O)c2ccc(C(C)(C)C)cc2)cc1 was read as hcDAF12 agonist inactive, ssDAF-12 act inactive and hgDAF-12 ag inactive.
For Cc1c(/C=C/C(=O)c2ccc(O)cc2)cnn1C the results were hcDAF12 agonist inactive, ssDAF-12 act inactive, hgDAF-12 ag 16.9, NF-kB expr up inactive, APP 5'UTR act inactive, hgDAF12 ag inactive and LXR ag 2 inactive.
O=C(c1cccc(C(F)(F)F)c1)N1CC[C@H]2[C@H](CCCN2Cc2ccccc2)C1 was read as hcDAF12 agonist inactive, ssDAF-12 act inactive and hgDAF-12 ag inactive.
Screening CCCCCN(C(=O)CCC(=O)OCC(=O)N(C)C1CCCCC1)c1c(N)n(CCCC)c(=O)[nH]c1=O returned hcDAF12 agonist inactive, ssDAF-12 act inactive, hgDAF-12 ag 14.3, hgDAF12 ag inactive and LXR ag 2 inactive.
CCC(=O)N1CCc2cc(Br)c(S(=O)(=O)NCCCN(C)Cc3ccccc3)cc21 was read as hcDAF12 agonist inactive, ssDAF-12 act inactive and hgDAF-12 ag inactive.
Screening O=c1[nH]c2ccccc2nc1/C=C(\O)C1CC1 returned hcDAF12 agonist inactive, ssDAF-12 act inactive, hgDAF-12 ag inactive, NF-kB expr up inactive and APP 5'UTR act inactive.
For O=C(NOCc1ccccc1)c1ccc(Cl)cc1 the results were hcDAF12 agonist inactive, ssDAF-12 act inactive and hgDAF-12 ag inactive.
For CC(C)C[C@@H]1COc2cccc(N3CCSCC3)c2S(=O)(=O)N1C the results were hcDAF12 agonist inactive, ssDAF-12 act inactive and hgDAF-12 ag inactive.
`CCOc1ccc2oc(C(=O)Nc3ccc(C)cn3)c(C)c2c1` gave hcDAF12 agonist inactive, ssDAF-12 act inactive and hgDAF-12 ag inactive.
Screening CC(C)(C)c1ccc(S(=O)(=O)N2CCC(C(=O)NCc3cccs3)CC2)cc1 returned hcDAF12 agonist inactive, ssDAF-12 act inactive and hgDAF-12 ag inactive.
For Cc1ccccc1S(=O)(=O)Nc1nc2ccccc2nc1Cl the results were hcDAF12 agonist inactive, ssDAF-12 act inactive, hgDAF-12 ag inactive, NF-kB expr up inactive and APP 5'UTR act inactive.
For CCOC(=O)Nc1sc(C)nc1-c1ccccc1 the results were hcDAF12 agonist inactive, ssDAF-12 act inactive, hgDAF-12 ag inactive, NF-kB expr up inactive and APP 5'UTR act inactive.
For CCN(CC)c1ccc(/C=N/NC(=O)c2ccco2)cc1 the results were hcDAF12 agonist inactive, ssDAF-12 act inactive, hgDAF-12 ag 17, NF-kB expr up 6.3, APP 5'UTR act inactive, hgDAF12 ag 21 and LXR ag 2 inactive.
COC(=O)CN1C(c2ccc(OC)cc2)=Nc2ccc(Cl)cc2C1c1ccccc1 (configuration not stated) was read as hcDAF12 agonist inactive, ssDAF-12 act inactive, hgDAF-12 ag inactive, NF-kB expr up inactive and APP 5'UTR act inactive.
Screening Clc1ccccc1-c1nnc(-c2ccccc2Cl)o1 returned hcDAF12 agonist inactive, ssDAF-12 act inactive, hgDAF-12 ag 15, NF-kB expr up 3.4, APP 5'UTR act inactive, hgDAF12 ag 17 and LXR ag 2 inactive.
`O=C(Nc1ccccn1)C12CC3CC(CC(C3)C1)C2` gave hcDAF12 agonist inactive, ssDAF-12 act inactive, hgDAF-12 ag inactive, NF-kB expr up inactive and APP 5'UTR act inactive.
N/C(=N\OC(=O)COc1ccc(Cl)cc1Cl)c1ccncc1 was read as hcDAF12 agonist inactive, ssDAF-12 act inactive, hgDAF-12 ag 16, NF-kB expr up 6.2, APP 5'UTR act 175, hgDAF12 ag 21 and LXR ag 2 inactive.
For CC(=O)c1ccc(N=Nc2ccc(N(C)C)cc2)cc1 the results were hcDAF12 agonist inactive, ssDAF-12 act 1.0, hgDAF-12 ag 13.4, NF-kB expr up 3.85, APP 5'UTR act inactive, hgDAF12 ag 11.8 and LXR ag 2 inactive.
For CC1(c2nnnn2C2CCCCC2)CSCC(=O)N1CCc1ccc(O)cc1 (configuration not stated) the results were hcDAF12 agonist inactive, ssDAF-12 act inactive and hgDAF-12 ag inactive.
For COc1cccc(CNC(=O)CN2CCCc3ccccc32)c1OC the results were hcDAF12 agonist inactive, ssDAF-12 act inactive and hgDAF-12 ag inactive.
O=C(NS(=O)(=O)c1ccccc1[N+](=O)[O-])[C@H]1O[C@@H](n2ccc(=O)[nH]c2=O)[C@H](O)[C@@H]1O was read as hcDAF12 agonist inactive, ssDAF-12 act inactive, hgDAF-12 ag 15, hgDAF12 ag inactive and LXR ag 2 inactive.
Screening COc1ccc(C(=O)Nc2ccc(SC(F)F)cc2)cc1 returned hcDAF12 agonist inactive, ssDAF-12 act inactive, hgDAF-12 ag 15, NF-kB expr up inactive, APP 5'UTR act 164, hgDAF12 ag 12 and LXR ag 2 inactive.
`CC(=O)Nc1ccc(N=Cc2ccc(OCc3ccccc3)cc2)cc1` gave hcDAF12 agonist inactive, ssDAF-12 act inactive, hgDAF-12 ag 13.6, NF-kB expr up inactive, APP 5'UTR act inactive, hgDAF12 ag 10.9 and LXR ag 2 inactive.
For Cc1nc(SCC(=O)NCC2CCCO2)c2c3c(sc2n1)CCC3 (configuration not stated) the results were hcDAF12 agonist inactive, ssDAF-12 act inactive and hgDAF-12 ag inactive.
Screening Cc1ccc(C(=O)c2coc3ccc(O)cc23)cc1 returned hcDAF12 agonist inactive, ssDAF-12 act 1.1, hgDAF-12 ag 17.6, hgDAF12 ag 22.4 and LXR ag 2 inactive.
`COCCNC(=O)Cn1nc(-c2ccccc2)c2ccccc2c1=O` gave hcDAF12 agonist inactive, ssDAF-12 act inactive and hgDAF-12 ag inactive.

Compound activity as filed in PubChem.
